Eleven compounds from PubChem BioAssay (Tox21) can be followed below.

A short description of test [1]: qHTS assay to identify aromatase inhibitors - cell viability counter screen (AID 743084;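 note: cells stimulated with testosterone during compound exposure; nearly all actives have a fitted effect of over 55% in size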; note: potency is the fitted concentration of half-maximal effect). (Quantitative high-throughput screening tests each substance at several concentrations.)
A short description of test [2]: qHTS assay to identify small molecule that activate the aryl hydrocarbon receptor (AhR) signaling pathway - cell viability counter screen (AID 743086). Note: nearly all actives have a fitted effect of over 45% in size. Note: potency is the fitted concentration of half-maximal effect. The method in brief:
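HepG2-AhR-luc (HG2L7.5c1) cells, 4000/well, were preincubated 5 h at 37C, exposed to compound in qHTS format for 24 hr at 37C, then given CellTiter-Fluor for 30 min; viability was read as fluorescence in the reporter wells.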

Test [3] deals with Peroxisome proliferator-activated receptor gamma (Homo sapiens) (UniProt P37231). Nature of the test: qHTS assay to identify small molecule antagonists of the peroxisome proliferator-activated receptor gamma (PPARg) signaling pathway (AID 743191; calls by dose curve; note: series mostly up to about 63 µM; nearly all actives have a fitted effect of over 30% in size). The method in brief:
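GeneBLAzer PPARg UAS-bla HEK293H cells carrying a UAS-driven beta-lactamase reporter were plated at 3000 cells/well, preincubated 5 h at 37C, then given compound for 17 h at 37C; LiveBLAzer B/G FRET substrate was read after 1 h at room temperature.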

Test [4] is described as follows: qHTS assay to identify small molecule antagonists of the peroxisome proliferator-activated receptor gamma (PPARg) signaling pathway - cell viability counter screen (AID 743194). Note: nearly all actives have a fitted effect of over 55% in size. The gist of the method: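 PPARg-UAS-bla HEK293H cells were plated, rested 5 h at 37 C, then treated with compounds plus rosiglitazone (50 nM final) for 17 h at 37 C; viability was then read by CellTiter-Glo luminescence after 30 min at room temperature.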

Test [5] can be described thus: qHTS assay for small molecule agonists of the antioxidant response element (ARE) signaling pathway (AID 743202; active = well fitted activation curve with a large enough effect in the signal ratio in the repeat runs, not every such curve was filed as active; the % refers to the signal ratio; note: potency is the fitted concentration of half-maximal effect). The gist of the method:
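Following a 16 h, 37 C exposure of reporter HepG2 cells (ARE-driven beta-lactamase, 2,000 cells/well) to compounds, FRET substrate was applied for 2 h at room temperature and fluorescence intensity recorded.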

A short description of test [6]: qHTS assay for small molecule agonists of the antioxidant response element (ARE) signaling pathway - cell viability counter screen (AID 743203; calls by dose curve; note: nearly all actives have a fitted effect of over 55% in size). The gist of the method: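 Viability counter screen: CellTiter-Glo luminescence, read after 30 min at room temperature, in ARE-bla HepG2 wells. Compound exposure lasted 16 h at 37C/5% CO2, following a 5 h pre-incubation of the cells after plating.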

Test [7] in a line: qHTS assay for small molecule activators of the heat shock response signaling pathway - cell viability counter screen (AID 743209). Note: nearly all actives have a fitted effect of over 50% in size. The gist of the method: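 Cytotoxicity counter screen run in the same wells as the heat-shock bla reporter assay: HeLa HSE-bla cells, 5 h compound exposure at 37 C, viability read by CellTiter-Glo luminescence.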
Test [8] is described as follows: qHTS assay for small molecule activators of the heat shock response signaling pathway (AID 743210; active = well fitted activation curve with a large enough effect in the signal ratio in the repeat runs, with a control signal flat, not every such curve was filed as active; the % refers to the signal ratio; note: series mostly up to about 63 µM). The gist of the method: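 Heat shock element–beta-lactamase HeLa reporter cells; qHTS with compounds for 5 h at 37 C; detection by FRET substrate fluorescence after 2.5 h at RT.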
A short description of test [9]: qHTS assay to identify small molecule agonists of the peroxisome proliferator-activated receptor delta (PPARd) signaling pathway - cell viability counter screen (AID 743211). Note: nearly all actives have a fitted effect of over 55% in size. Note: potency is the fitted concentration of half-maximal effect. The method in brief: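 Multiplexed format: after the 2 h room-temperature LiveBLAzer B/G FRET step, CellTiter-Glo was added to the same wells. Luminescence after 30 min gave cell viability; compound exposure was 17 h at 37C.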

Test [10] is described as follows: qHTS assay to identify small molecule agonists of the farnesoid-X-receptor (FXR) signaling pathway - cell viability counter screen (AID 743218). Note: nearly all actives have a fitted effect of over 45% in size. Note: potency is the fitted concentration of half-maximal effect. The gist of the method:
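Viability counter screen in the same wells: CellTiter-Glo luminescence, 30 min room-temperature incubation, measured after the beta-lactamase read. Cells were GeneBLAzer FXR-UAS-bla HEK 293T, compound-treated 16 h at 37C.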

Test [11] can be described thus: qHTS assay to identify small molecule antagonists of the farnesoid-X-receptor (FXR) signaling pathway - cell viability counter screen (AID 743221; active = well fitted cell-killing curve with a large enough effect in the repeat runs, not every such curve was filed as active; note: nearly all actives have a fitted effect of over 50% in size; note: potency is the fitted concentration of half-maximal effect). The gist of the method: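 CellTiter-Glo, 30 min RT, luminescence; same wells as the LiveBLAzer FRET read. Cells: FXR-UAS-bla HEK 293T. Treatment: compound with chenodeoxycholic acid 50 uM final, 16 h at 37 C.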
In test [12] the target is Vitamin D3 receptor (Homo sapiens) (UniProt P11473). Description: qHTS assay to identify small molecule agonists of the vitamin D receptor (VDR) signaling pathway (AID 743222; calls by dose curve). The gist of the method: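 Agonist mode, beta-lactamase reporter: fluorescence from LiveBLAzer B/G FRET substrate (2 h, room temperature) read after 16 h compound treatment at 37 C of VDR-bla cells, which were pre-incubated 4 h after seeding.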

Test [13] has the same target. Description: qHTS assay to identify small molecule antagonists of the vitamin D receptor (VDR) signaling pathway (AID 743223; active = well fitted inhibition curve with a large enough effect in the signal ratio in the repeat runs, not every such curve was filed as active; the % refers to the signal ratio). The method in brief: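 After VDR-bla cells are plated and left 4 h at 37C, DMSO-dissolved compounds and 3 nM (final) calcitriol agonist are added. Incubation continues 16 h at 37C; FRET beta-lactamase substrate then develops 2 h at room temperature.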

Test [14] has as its target Aryl hydrocarbon receptor (Homo sapiens) (UniProt P35869). Nature of the test: qHTS assay to identify small molecule that activate the aryl hydrocarbon receptor (AhR) signaling pathway (AID 743085).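 For activation: HG2L7.5c1 human HepG2 liver cells with stably integrated DRE-driven firefly reporter; series mostly up to about 70 µM.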 Note: nearly all actives have a fitted effect of over 15% in size. Note: potency is the fitted concentration of half-maximal effect. The method in brief:
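Reporter assay in engineered HepG2 line HG2L7.5c1, whose plasmid carries twenty dioxin responsive elements upstream of firefly luciferase. Treatment lasted 24 h at 37C; ONE-Glo luminescence gauged induction.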

In test [15] the target is Peroxisome proliferator-activated receptor gamma (Homo sapiens) (UniProt P37231). Nature of the test: qHTS assay to identify small molecule agonists of the peroxisome proliferator-activated receptor gamma (PPARg) signaling pathway (AID 743094; active = well fitted activation curve with a large enough effect in the signal ratio in the repeat runs, not every such curve was filed as active; the % refers to the signal ratio). The method in brief:
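Agonist activity was taken from a beta-lactamase reporter (FRET substrate, 1 h at room temperature) in HEK293H cells carrying a PPARg UAS-bla construct. Compounds in DMSO were incubated 17 h at 37C after a 5 h cell pre-incubation.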

Test [16] is described as follows: qHTS assay to identify small molecule antagonists of the peroxisome proliferator-activated receptor delta (PPARd) signaling pathway - cell viability counter screen (AID 743213). Note: nearly all actives have a fitted effect of over 50% in size. The gist of the method:
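Viability counter-screen, qHTS format: PPARd-bla HEK293H, L165041 300 nM final, 17 h compound exposure at 37 C, CellTiter-Glo luminescence after 30 min RT.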

In test [17] the target is Peroxisome proliferator-activated receptor delta (Homo sapiens) (UniProt Q03181). Description: qHTS assay to identify small molecule agonists of the peroxisome proliferator-activated receptor delta (PPARd) signaling pathway (AID 743212; calls by dose curve). The gist of the method:
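Beta-lactamase reporter read by fluorescence (LiveBLAzer B/G FRET, 2 h, room temperature). Test agents, in DMSO, incubated at 37 C with PPARd-bla HEK293H cells.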

In test [18] the target is Bile acid receptor (Homo sapiens) (UniProt Q96RI1). Nature of the test: qHTS assay to identify small molecule antagonists of the farnesoid-X-receptor (FXR) signaling pathway (AID 743217; active = well fitted inhibition curve with a large enough effect in the signal ratio in the repeat runs, not every such curve was filed as active; the % refers to the signal ratio). The gist of the method: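 Antagonist mode: chenodeoxycholic acid at 50 uM final stimulates a UAS-driven beta-lactamase reporter in HEK 293T FXR-bla cells during 16 h, 37C compound exposure. Read-out is FRET substrate fluorescence after 2 h at room temperature.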

For test [19] the target is unchanged. Nature of the test: qHTS assay to identify small molecule agonists of the farnesoid-X-receptor (FXR) signaling pathway (AID 743220; active = well fitted activation curve with a large enough effect in the signal ratio in the repeat runs, not every such curve was filed as active; the % refers to the signal ratio). The method in brief:
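FXR-UAS-bla HEK 293T cells carrying a UAS-driven beta-lactamase reporter were plated for 5 h at 37C/5% CO2, then exposed to DMSO-dissolved Tox21 10K compounds for 16 h at 37C. A LiveBLAzer B/G FRET substrate was loaded for 2 h at room temperature before fluorescence reading.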

Test [20] has as its target Peroxisome proliferator-activated receptor delta (Homo sapiens) (UniProt Q03181). Nature of the test: qHTS assay to identify small molecule antagonists of the peroxisome proliferator-activated receptor delta (PPARd) signaling pathway (AID 743215; active = well fitted inhibition curve with a large enough effect in the signal ratio in the repeat runs, not every such curve was filed as active; the % refers to the signal ratio;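 note: cells stimulated with agonist L165041 at 300 nM final during compound exposure; series mostly up to about 62 µM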). The gist of the method: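 Agonist L165041 (300 nM final) added with compound to PPARd-bla HEK293H UAS-bla reporter cells; 17 h incubation at 37 C. Read-out: LiveBLAzer FRET substrate, 2 h at room temperature, fluorescence intensity.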

Records with an inconclusive call do not appear. The source made the active and inactive calls. Unless noted, calls come from the whole dose curve; as a rule, active = well fitted curve in the direction sought with a large enough effect in the repeat runs; inconclusive = weak or mixed curves; inactive = no such curve, though single readings can be large; an effect the other way counts as inactive or inconclusive.

Sequence of Aryl hydrocarbon receptor (Homo sapiens) (P35869 whole entry, looked up): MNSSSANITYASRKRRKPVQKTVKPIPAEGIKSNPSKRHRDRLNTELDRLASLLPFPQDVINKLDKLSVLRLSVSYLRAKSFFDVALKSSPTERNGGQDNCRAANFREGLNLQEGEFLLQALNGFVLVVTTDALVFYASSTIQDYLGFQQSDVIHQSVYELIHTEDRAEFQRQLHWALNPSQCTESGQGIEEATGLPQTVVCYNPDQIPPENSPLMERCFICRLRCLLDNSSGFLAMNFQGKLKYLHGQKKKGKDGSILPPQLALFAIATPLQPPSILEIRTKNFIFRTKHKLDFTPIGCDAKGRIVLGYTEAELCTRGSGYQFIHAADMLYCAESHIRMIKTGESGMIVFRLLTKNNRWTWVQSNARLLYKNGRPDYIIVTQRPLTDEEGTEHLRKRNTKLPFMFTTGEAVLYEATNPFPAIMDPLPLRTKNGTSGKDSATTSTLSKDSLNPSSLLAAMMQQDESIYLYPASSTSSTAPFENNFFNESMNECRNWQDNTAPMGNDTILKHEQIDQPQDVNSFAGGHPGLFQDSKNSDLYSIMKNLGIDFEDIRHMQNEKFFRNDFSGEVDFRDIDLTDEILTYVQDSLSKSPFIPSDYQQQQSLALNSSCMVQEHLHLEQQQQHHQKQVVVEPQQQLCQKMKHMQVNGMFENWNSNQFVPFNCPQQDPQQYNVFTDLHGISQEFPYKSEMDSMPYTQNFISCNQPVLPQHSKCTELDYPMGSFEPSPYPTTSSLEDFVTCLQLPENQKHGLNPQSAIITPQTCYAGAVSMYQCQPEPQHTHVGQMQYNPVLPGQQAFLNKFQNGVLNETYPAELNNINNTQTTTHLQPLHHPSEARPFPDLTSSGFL
Sequence of Peroxisome proliferator-activated receptor gamma (Homo sapiens) (P37231 whole entry, looked up): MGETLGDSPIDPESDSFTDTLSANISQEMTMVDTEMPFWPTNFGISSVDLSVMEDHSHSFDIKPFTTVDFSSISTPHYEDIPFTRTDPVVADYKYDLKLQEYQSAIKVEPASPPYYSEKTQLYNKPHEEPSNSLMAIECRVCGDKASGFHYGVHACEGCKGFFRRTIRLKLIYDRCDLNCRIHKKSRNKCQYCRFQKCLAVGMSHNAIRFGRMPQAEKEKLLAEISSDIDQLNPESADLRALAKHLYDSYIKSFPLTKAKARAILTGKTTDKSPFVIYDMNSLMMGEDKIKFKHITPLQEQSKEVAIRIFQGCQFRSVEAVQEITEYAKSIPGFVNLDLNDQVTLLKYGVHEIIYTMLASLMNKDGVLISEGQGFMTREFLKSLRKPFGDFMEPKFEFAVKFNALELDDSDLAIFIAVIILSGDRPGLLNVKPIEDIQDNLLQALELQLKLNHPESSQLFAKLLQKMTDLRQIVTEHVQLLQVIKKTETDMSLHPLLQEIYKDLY
Sequence of Peroxisome proliferator-activated receptor delta (Homo sapiens) (Q03181 whole entry, looked up): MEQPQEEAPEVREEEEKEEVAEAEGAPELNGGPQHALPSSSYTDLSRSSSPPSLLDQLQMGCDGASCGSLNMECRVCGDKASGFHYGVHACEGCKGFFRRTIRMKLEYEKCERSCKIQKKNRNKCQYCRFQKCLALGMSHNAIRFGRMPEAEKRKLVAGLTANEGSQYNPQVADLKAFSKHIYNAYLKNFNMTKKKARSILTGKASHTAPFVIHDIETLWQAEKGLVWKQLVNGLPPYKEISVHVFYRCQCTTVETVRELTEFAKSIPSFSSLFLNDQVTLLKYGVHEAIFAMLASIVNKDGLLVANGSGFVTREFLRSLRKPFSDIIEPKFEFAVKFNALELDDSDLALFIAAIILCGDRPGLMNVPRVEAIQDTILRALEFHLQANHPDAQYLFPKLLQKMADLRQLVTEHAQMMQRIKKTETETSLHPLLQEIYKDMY
Sequence of Bile acid receptor (Homo sapiens) (Q96RI1 whole entry, looked up): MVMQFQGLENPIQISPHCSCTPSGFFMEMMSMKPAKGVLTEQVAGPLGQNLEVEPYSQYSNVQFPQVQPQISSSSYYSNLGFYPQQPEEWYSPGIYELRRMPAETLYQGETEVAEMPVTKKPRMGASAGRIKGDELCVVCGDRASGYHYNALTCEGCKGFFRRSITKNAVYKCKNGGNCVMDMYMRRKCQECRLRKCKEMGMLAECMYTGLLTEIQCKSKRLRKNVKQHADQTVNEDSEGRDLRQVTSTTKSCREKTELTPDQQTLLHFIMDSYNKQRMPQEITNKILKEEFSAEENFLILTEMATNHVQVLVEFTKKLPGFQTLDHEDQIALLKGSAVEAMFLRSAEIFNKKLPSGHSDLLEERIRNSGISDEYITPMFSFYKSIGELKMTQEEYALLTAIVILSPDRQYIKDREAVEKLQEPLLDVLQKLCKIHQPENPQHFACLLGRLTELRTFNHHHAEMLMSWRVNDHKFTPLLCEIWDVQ
Sequence of Vitamin D3 receptor (Homo sapiens) (P11473 whole entry, looked up): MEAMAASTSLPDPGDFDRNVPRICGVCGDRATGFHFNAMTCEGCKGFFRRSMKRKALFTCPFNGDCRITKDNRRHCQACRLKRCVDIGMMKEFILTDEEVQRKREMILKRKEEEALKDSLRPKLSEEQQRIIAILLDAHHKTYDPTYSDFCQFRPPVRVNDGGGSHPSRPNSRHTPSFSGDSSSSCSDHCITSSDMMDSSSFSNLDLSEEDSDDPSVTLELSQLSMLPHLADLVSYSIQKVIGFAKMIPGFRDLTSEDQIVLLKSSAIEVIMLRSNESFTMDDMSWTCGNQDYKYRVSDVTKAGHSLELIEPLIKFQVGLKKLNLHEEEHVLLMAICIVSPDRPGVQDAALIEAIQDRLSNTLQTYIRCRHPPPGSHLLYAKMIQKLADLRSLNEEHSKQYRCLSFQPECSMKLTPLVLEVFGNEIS

Consider `Oc1cccc(O)c1O`, for which the Potency result in test [1], in [2], in test [3], in [4], in test [5] and in [6] was “inactive” throughout. Further, the Potency entry in test [7], in [8], in [9], in [10], in test [11] and in test [12] was “inactive” throughout. The Potency entry in test [13] is “inactive”.
For `CC(C)(c1ccccc1)c1ccccc1`, the Potency entry in [14], in test [2], in test [15], in test [4], in test [5] and in test [6] was “inactive” throughout. Also, the Potency entry in [8], in test [9], in [16], in test [10], in [11] and in test [12] was “inactive” in each case. Further, in [13], the Potency entry was “inactive”.
Consider `Cc1cc(O)ccc1O`, for which the Potency in test [14] is 61.8 µM (active). Further, the Potency result in test [2], in test [4], in [6], in test [7], in test [8] and in [9] was “inactive” in each case. In addition, the Potency result in [17], in test [16], in test [18], in [19], in test [11] and in [13] was “inactive” throughout.
On to `C[C@]1(Cn2ccnn2)[C@H](C(=O)O)N2C(=O)C[C@H]2S1(=O)=O`, for which the Potency entry in test [1], in test [2], in test [4], in test [6], in [7] and in test [8] was “inactive” throughout. For the same compound, the Potency result in test [9], in test [16], in test [10], in test [19] and in [12] was “inactive” in each case.
As to `Oc1cccc(Nc2ccccc2)c1`, the Potency entry in test [1], in [2], in test [4], in test [6], in test [7] and in [8] was “inactive” each time. In addition, the Potency entry in test [9], in [17], in test [16], in [20], in test [18] and in test [10] was “inactive” each time. Moreover, the Potency entry in test [19] and in test [11] was “inactive” each time.
Consider `c1cc(N(CC2CO2)CC2CO2)ccc1Cc1ccc(N(CC2CO2)CC2CO2)cc1` (stereo unspecified), for which the Potency is 27.3 µM (active) in test [1] and 54.5 µM (active) in [2]. For the same compound, the Potency result in test [7], in test [9], in test [16], in test [10] and in test [11] was “inactive” in each case.
Turning to `Cc1cc(=O)c2c(O)c3c(O)cc(=O)c4c3c3c(cc(O)c1c23)C(C)(C)C=4O`, the Potency result in [1] and in test [2] was “inactive” throughout. The Potency in test [9] was 291 nM (active); in [10] it was 1.84 µM (active); in [11] it was 1.84 µM (active).
Consider `O=C1c2ccccc2C(=O)C1(O)O`, for which the Potency in test [14] is 61.4 µM (active). Further, the Potency result in test [2], in test [3], in test [4], in test [5], in [7] and in [9] was “inactive” in each case. The Potency entry in test [16], in test [10], in test [11], in test [12] and in [13] was “inactive” in each case.
Take `C/C=C\C/C=C/CCCCCCCCOC(C)=O`: the Potency entry in test [14], in test [2], in test [4], in test [6], in test [7] and in test [9] was “inactive” throughout. Further, the Potency result in test [17], in [16], in test [19] and in test [11] was “inactive” each time.
For `CCCCOc1ccc(OCCCN2CCOCC2)cc1`, the Potency entry in [1], in test [2], in test [3], in test [4], in test [6] and in test [8] was “inactive” each time. Also, the Potency result in test [9], in test [16], in test [18], in [19] and in test [11] was “inactive” throughout.
Consider `O=C1c2ccccc2C(=O)N1CCc1noc(-c2ccc(CN3CCCCCC3)s2)n1`, for which the Potency result in test [1], in test [15], in test [4], in [6], in test [7] and in [8] was “inactive” each time. Further, the Potency entry in test [9], in test [17], in test [16], in test [18] and in test [11] was “inactive” in each case. In addition, the Potency in [5] is 6.29 µM (active).
